The structures appear in SMILES notation. Unmarked numbers belong to inactive results.

In the assay the target is HSP90AA1 (UniProt P07900). In words: lysine labeling ratio R10:1 (500 µM / 50 µM probe), SILAC-ABPP in living cells; higher = lower intrinsic lysine reactivity toward the probe, active = 2 or less. Particulars: HeLa, probe concentrations 500 vs 50 µM. The protocol: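 Living HeLa cells (SILAC light/heavy) in PBS at room temperature were labeled with 50 µM versus 500 µM of the lysine-reactive, reductant-cleavable probe OPA-S-S-alkyne (SILAC labeling time not stated). Probe-modified peptides were CuAAC-biotinylated, captured on neutravidin and eluted with DTT/IAA, then quantified by LC-MS/MS. R = median peptide ratio per lysine (500/50 µM), combined over 3 forward and 3 reverse SILAC replicates. Ratios are capped at 20; R < 2 = hyper-reactive.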

Turning to `C#CCNC(=O)CCSSCCC(=O)NCCc1ccc(C=O)c(C=O)c1`, the “lysine labeling ratio R10:1” value (lysine site: K58) is 3.2; the “lysine labeling ratio R10:1” value (lysine site: K84) was 4.81; the “lysine labeling ratio R10:1” value (lysine site: K457) was 0.935 (active); the “lysine labeling ratio R10:1” value (lysine site: K458) is 2.96; the “lysine labeling ratio R10:1” value (lysine site: K585) is 6.47; the “lysine labeling ratio R10:1” value (lysine site: K632) is 5.33.

The record behind these values is the supplement of paper PMC11001985.
